Assay [1] is described as follows: High-throughput drug toxicity screening in the BPDCN cell line Gen2.2 (AID 1224824; call rule not given here;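 further: cells exposed to compounds for 48 h before reading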). The settings on record: Gen2.2 BPDCN cells; at 45.8 µM (top of the series). The procedure, abridged: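 Seed 500 exponentially growing Gen2.2 cells/well; add compounds by pin tool; incubate 48 h, 37 °C, 5% CO2; add CellTiter-Glo, 15 min RT; read luminescence. % activity vs DMSO (100%) and bortezomib (0%).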

Assay [2] in a line: High-throughput drug toxicity screening in the BPDCN cell line Cal-1 (AID 1224825; call rule not given here). As to conditions: Cal-1 BPDCN cell viability, qHTS; at 45.8 µM (top of the series). The method, boiled down: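 Percent activity derived from CellTiter-Glo luminescence, scaling DMSO to 100% and 9.2 uM final bortezomib to 0%. BPDCN Cal-1 cells (500/well, RPMI plus 10% FBS) incubated with compounds 48 hours at 37C before reading.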

Assay [3] is described as follows: qHTS assay for measurement of the activity of small molecule inhibitors on Zika virus induced Caspase-3 activity in human iPSC derived neural progenitor cells (hNPCs) (AID 1224857). Further: nearly all actives have a fitted effect of over 65% in size. Further: potency means the concentration at half of the fitted maximal effect. The procedure, abridged:
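Percent inhibition of virus-induced caspase-3/7 luminescence (Caspase-Glo), scaled between uninfected cells and Zika-infected cells. hNPCs received compound 1 hr before ZIKV at 2 FFU/cell, with 6 hours infection at 37 C.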

The nature of assay [4]: qHTS assay for measurement of the activity of small molecule inhibitors on Zika virus induced Caspase-3 activity in human astrocytoma cells (AID 1224859). Further: potency means the concentration at half of the fitted maximal effect. The method, boiled down:
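Luminescent caspase-3/7 read-out (30 min reagent, room temperature) in human SNB-19 cells infected 6 h with ZIKV (2 FFU/cell) after 1 h compound pre-incubation; Data were normalised to uninfected and infected wells.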
In general terms: In qHTS, concentration-response curves come from the screen itself.

The structures appear in SMILES notation. Records with an inconclusive call do not appear. The source made the active and inactive calls. Unless noted, the call rests on the fitted dose curve; in most records, active means well fitted inhibition curve with a large enough effect; inconclusive means small, poorly fitted or top-dose-only effect; inactive means no such curve, though single readings can be large or run the other way.

Turning to `CCOP(=O)(OCC)C(C)NC(=O)N(CCCl)N=O` (stereo not drawn), in assay [1], the cell viability, % of control (lower = more cytotoxic) was 109%. Also, the viability (% of control) in assay [2] worked out at 103%. For the same compound, the Potency entry in assay [3] is “inactive”.

Take `CC(N[C@H]1C[C@H]1c1ccccc1)c1ccc2c(c1)OCCO2` (stereo partly drawn): the cell viability, % of control (lower = more cytotoxic) in assay [1] came out at 154%. Moreover, the viability (% of control) in assay [2] is 96.1%.

Take `CC(=Cc1csc(C)n1)[C@@H]1C[C@H]2O[C@@H]2CCC[C@H](C)[C@@H](O)[C@@H](C)C(=O)C(C)(C)[C@@H](O)CC(=O)O1`: the cell viability, % of control (lower = more cytotoxic) in assay [1] turned out to be 50.1%. For the same compound, the viability (% of control) in assay [2] was determined as 26.8%. In addition, the Potency result in assay [3] was “inactive”.

For the compound `Cc1ccccc1-n1c(Cn2ncc3c(N)ncnc32)nc2cccc(C)c2c1=O`, the cell viability, % of control (lower = more cytotoxic) in assay [1] came to 28.1%. For the same compound, the viability (% of control) in assay [2] came to 17.1%. Moreover, the Potency result in assay [3] was “inactive”.

For `C[C@](O)(COc1ccc(C#N)cc1)C(=O)Nc1ccc(C#N)c(C(F)(F)F)c1`, the cell viability, % of control (lower = more cytotoxic) in assay [1] was 54.6%. The viability (% of control) in assay [2] was found to be 99.4%. Also, in assay [3], the Potency result is “inactive”.

As for `c1ccc2c(CN3CCNCC3)cccc2c1`, the cell viability, % of control (lower = more cytotoxic) in assay [1] came out at 112%. Besides, the viability (% of control) in assay [2] was 99%. Moreover, the Potency entry in assay [3] and in assay [4] was “inactive” each time.

As to `C[C@H]([C@H](O)CCC(C)(C)O)[C@H]1CC[C@@]2(O)C3=CC(=O)[C@@H]4C[C@@H](O)[C@@H](O)C[C@]4(C)[C@@H]3CC[C@]12C`, in assay [1], the cell viability, % of control (lower = more cytotoxic) stood at 127%. For the same compound, the viability (% of control) in assay [2] is 110%. For the same compound, the Potency result in assay [3] and in assay [4] was “inactive” in each case.

For the compound `CO[C@H]1CCC(O[C@H]2C[C@H]([C@]3(C)CC[C@]4(C[C@H](O)[C@@H](C)[C@@H]([C@@H](C)C=C(C)C(=O)[C@H](C)C[C@H](C)C(=O)O)O4)O3)O[C@]3(O[C@@H]([C@H]4O[C@@](O)(CO)[C@H](C)C[C@H]4C)C[C@H]3C)[C@H]2C)O[C@H]1C` (stereo partly drawn), the cell viability, % of control (lower = more cytotoxic) in assay [1] came to 92%. In addition, the viability (% of control) in assay [2] was found to be 72.5%. Also, the Potency entry in assay [3] and in assay [4] was “inactive” throughout.

On to `CC(C)(O)C=CC(=O)[C@](C)(O)[C@H]1[C@H](O)C[C@]2(C)[C@@H]3CC=C4[C@@H](C=C(O)C(=O)C4(C)C)[C@]3(C)C(=O)C[C@@]12C`, for which, in assay [1], the cell viability, % of control (lower = more cytotoxic) stood at 4.04%. The viability (% of control) in assay [2] stood at 2.59%. Further, the Potency result in assay [3] was “inactive”.

For the compound `O=C(N[C@H]1CN2CCC1CC2)c1ccc(Cl)cc1`, in assay [1], the cell viability, % of control (lower = more cytotoxic) was determined as 126%. Moreover, the viability (% of control) in assay [2] worked out at 106%. Further, the Potency result in assay [3] and in assay [4] was “inactive” each time.

In the case of `O=C(N[C@@H](COc1ccc2[nH]c(=O)[nH]c2c1)c1ccccc1)c1cccn(Cc2ccc(F)c(F)c2)c1=O`, the cell viability, % of control (lower = more cytotoxic) in assay [1] was found to be 46.5%. Moreover, the viability (% of control) in assay [2] came out at 36.8%. In addition, the Potency entry in assay [3] and in assay [4] was “inactive” each time.

Consider `CC(=O)O[C@@]12CO[C@H]1C[C@H](O)[C@@]1(C)C(=O)[C@H](O)C3=C(C)[C@@H](O)C[C@@](O)([C@@H](OC(=O)c4ccccc4)[C@@H]21)C3(C)C`, for which, in assay [1], the cell viability, % of control (lower = more cytotoxic) was 42%. The viability (% of control) in assay [2] was found to be 20.6%. Moreover, the Potency result in assay [3] and in assay [4] was “inactive” in each case.

On to `O=C1C=CC[C@@H]2[C@H]3CCCN4CCC[C@@H](CN12)[C@@H]34`, for which the cell viability, % of control (lower = more cytotoxic) in assay [1] was determined as 126%. Also, in assay [2], the viability (% of control) amounted to 120%. Also, the Potency in assay [3] was 4.69 µM (active); in assay [4], 3.32 µM (active).

As for `NC1=NC(=O)N2CC12` (stereo not drawn), the cell viability, % of control (lower = more cytotoxic) in assay [1] turned out to be 8.27%. Also, in assay [2], the viability (% of control) was 7.57%. The Potency result in assay [3] was “inactive”.

On to `NC1CC1c1ccccc1` (stereo not drawn), for which the cell viability, % of control (lower = more cytotoxic) in assay [1] turned out to be 70.9%. Besides, the viability (% of control) in assay [2] worked out at 95.2%. For the same compound, the Potency entry in assay [3] and in assay [4] was “inactive” each time.

Regarding `CCOC(=O)Nc1ccc(NCc2ccc(F)cc2)cc1N`, the cell viability, % of control (lower = more cytotoxic) in assay [1] was determined as 120%. Besides, the viability (% of control) in assay [2] came to 105%. Also, the Potency result in assay [3] and in assay [4] was “inactive” in each case.

Turning to `CC(=O)N(C)c1cccc(-c2ccnc3c(C(=O)c4cccs4)cnn23)c1`, the cell viability, % of control (lower = more cytotoxic) in assay [1] stood at 111%. For the same compound, in assay [2], the viability (% of control) was 72.5%. Further, the Potency result in assay [3] was “inactive”.

With `C[C@]12Cc3cn[nH]c3C[C@@H]1CC[C@@H]1[C@H]2CC[C@@]2(C)[C@H]1CC[C@]2(C)O`, the cell viability, % of control (lower = more cytotoxic) in assay [1] amounted to 133%. The viability (% of control) in assay [2] amounted to 111%. Moreover, the Potency entry in assay [3] and in assay [4] was “inactive” in each case.

As to `CCN1C[C@]2(OC(=O)c3ccccc3NC(C)=O)CC[C@H](OC)[C@@]34[C@H]5CC6[C@@H](OC)C[C@](O)(C(C[C@@H]23)[C@@H]14)[C@@]5(O)[C@@H]6OC`, the cell viability, % of control (lower = more cytotoxic) in assay [1] was 137%. Further, the viability (% of control) in assay [2] came to 108%. Moreover, the Potency result in assay [3] is “inactive”.

In the case of `O=S(=O)(CC1CS1)c1ccc(Oc2ccccc2)cc1` (stereo not drawn), in assay [1], the cell viability, % of control (lower = more cytotoxic) was 3.87%. In addition, the viability (% of control) in assay [2] was determined as 3.02%. For the same compound, the Potency entry in assay [4] was “inactive”.

As to `C[C@]12COC(=O)C[C@@H]1CC[C@@H]1[C@H]2CC[C@@]2(C)[C@H]1CC[C@]2(C)O`, the cell viability, % of control (lower = more cytotoxic) in assay [1] came to 122%. Further, in assay [2], the viability (% of control) was determined as 111%. Also, the Potency entry in assay [4] is “inactive”.

Consider `COc1ccc(N(C(=O)Oc2c(C)cccc2C)c2ccnc(Nc3ccc(N4CCN(C)CC4)cc3)n2)c(OC)c1`, for which the cell viability, % of control (lower = more cytotoxic) in assay [1] is 137%. Besides, the Potency entry in assay [3] and in assay [4] was “inactive” throughout.

In the case of `C[C@@H]1CC[C@H]2[C@@H](C)C(=O)O[C@@H]3O[C@@]4(C)CC[C@H]1[C@]32OO4`, the cell viability, % of control (lower = more cytotoxic) in assay [1] stood at 95.1%. For the same compound, the Potency entry in assay [3] and in assay [4] was “inactive” each time.

`O=C(Nc1ccncc1)C(=O)c1cn(Cc2ccc(Cl)cc2)c2ccccc12`: in assay [1], the cell viability, % of control (lower = more cytotoxic) was determined as 73.9%. In addition, the Potency entry in assay [3] was “inactive”.

For `CC(=Cc1csc(C)n1)[C@@H]1C[C@H]2O[C@]2(C)CCC[C@H](C)[C@@H](O)[C@@H](C)C(=O)C(C)(C)[C@@H](O)CC(=O)O1`, in assay [1], the cell viability, % of control (lower = more cytotoxic) stood at 50.2%. Further, in assay [4], the Potency entry is “inactive”.

Take `CCOC(=O)c1c(C(C#N)=CN)c2ccc(Cl)c(Cl)c2n1C`: the cell viability, % of control (lower = more cytotoxic) in assay [1] stood at 130%. Also, the Potency entry in assay [3] was “inactive”.

Regarding `Cc1c(C(=O)c2cccc3ccccc23)c2cccc3c2n1[C@H](CN1CCOCC1)CO3`, in assay [2], the viability (% of control) is 40%. Also, the Potency result in assay [3] and in assay [4] was “inactive” each time.

As for `C#C[C@]1(O)C=C[C@@H]2[C@@H]3CCC4=CC(=O)CC[C@@H]4[C@H]3CC[C@@]21CC`, the cell viability, % of control (lower = more cytotoxic) in assay [1] was determined as 62.7%. The viability (% of control) in assay [2] was 74.7%. In addition, the Potency result in assay [3] and in assay [4] was “inactive” throughout.

For `COc1ccc2c(c1)[C@]13CCCCC1C(C2)N(C)CC3` (stereo partly drawn), in assay [1], the cell viability, % of control (lower = more cytotoxic) is 61.8%. Further, the Potency result in assay [4] was “inactive”.

Consider `CC(C)(C)c1cc(C=C(C#N)C#N)cc(Br)c1O`, for which the cell viability, % of control (lower = more cytotoxic) in assay [1] was 12.6%. Besides, the Potency result in assay [3] and in assay [4] was “inactive” in each case.

With `C=C[C@@H]1CN2CCC1C[C@H]2[C@H](O)c1ccnc2ccccc12` (stereo partly drawn), in assay [1], the cell viability, % of control (lower = more cytotoxic) was 14.7%. The Potency entry in assay [4] is “inactive”.
